Screening results as filed in PubChem.
KDM4E inh: qHTS Assay for Inhibitors of Human Jumonji Domain Containing 2E (JMJD2E) | JMJD2E catalytic domain, FDH-coupled NADH fluorescence (FDH is formaldehyde dehydrogenase) | Potency, µM (titrated, usually from 57.1 µM), usual class: inhibitors | 1.6% of 230,000 active | AID 2147, 2009; note: nearly all actives have a fitted effect of over 50% in size
PNC inhibitor: High Content Assay for Compounds that inhibit the Assembly of the Perinucleolar Compartment. PC3M PTB-GFP, PNC prevalence imaging, 16 h; hits give low values. activity change (PNC), negative = inhibition, % at 10 µM. 3.1% of 140,000 active;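 active = readout at or below -70, meaning at least 70% loss of cells showing the perinucleolar compartment, a nuclear body marking cancer cells; inconclusive = readout between -30 and a set limit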
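Compounds are pinned in duplicate onto adhered PC3M cells stably expressing GFP-tagged PTB and incubated 16 h at 37 C. Cells are then fixed, nuclei stained with Hoechst, and PNC-positive cells counted.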
HPGD block: qHTS Assay for Inhibitors of HPGD (15-Hydroxyprostaglandin Dehydrogenase). 15-hydroxyprostaglandin dehydrogenase [NAD(+)] (Homo sapiens), P15428. purified HPGD, NADH fluorescence kinetic, PGE2 substrate. Potency, µM, hits mostly inhibitors. 4.3% of 150,000 active
Target sequence (P15428 whole entry, looked up): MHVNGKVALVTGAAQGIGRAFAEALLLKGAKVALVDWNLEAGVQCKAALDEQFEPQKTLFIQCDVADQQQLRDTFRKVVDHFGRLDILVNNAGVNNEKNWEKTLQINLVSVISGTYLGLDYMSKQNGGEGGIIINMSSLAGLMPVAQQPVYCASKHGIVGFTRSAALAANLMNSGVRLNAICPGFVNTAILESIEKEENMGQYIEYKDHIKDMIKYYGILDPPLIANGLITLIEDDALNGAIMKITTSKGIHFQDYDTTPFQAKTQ
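20 nM HPGD preincubated 15 min at room temperature with compound in 50 mM Tris-HCl pH 8, 0.01% Tween 20. Started with 1 mM NAD+ and 30 uM prostaglandin E2; NADH fluorescence (360/450 nm) read 5 times over 30-s intervals, last minus first.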
ALDH1A1 block: qHTS Assay for Inhibitors of Aldehyde Dehydrogenase 1 (ALDH1A1); Aldehyde dehydrogenase 1A1 (Homo sapiens), P00352; 7.3% of 220,000 active; Purified ALDH1A1, NADH fluorescence, propionaldehyde substrate; Potency, µM (top dose mostly 75.3 µM), most hits filed as inhibitors
Target sequence (P00352 whole entry, looked up): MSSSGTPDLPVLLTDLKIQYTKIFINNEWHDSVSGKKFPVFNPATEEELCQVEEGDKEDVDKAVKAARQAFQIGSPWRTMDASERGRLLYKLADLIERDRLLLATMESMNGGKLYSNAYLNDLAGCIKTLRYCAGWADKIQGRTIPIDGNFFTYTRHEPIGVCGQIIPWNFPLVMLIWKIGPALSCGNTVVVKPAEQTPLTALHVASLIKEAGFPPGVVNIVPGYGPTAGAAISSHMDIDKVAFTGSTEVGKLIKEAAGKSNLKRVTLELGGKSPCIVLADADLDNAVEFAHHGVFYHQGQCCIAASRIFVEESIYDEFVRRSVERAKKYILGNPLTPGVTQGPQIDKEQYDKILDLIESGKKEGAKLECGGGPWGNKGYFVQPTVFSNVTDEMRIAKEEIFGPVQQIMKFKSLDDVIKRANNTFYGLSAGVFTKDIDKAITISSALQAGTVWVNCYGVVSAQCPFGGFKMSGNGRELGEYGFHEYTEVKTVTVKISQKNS
Each line names hits and unclear results; the compound was inactive in the other large screens. The list is not random: actives were taken first. Their share in the collection is about 11%. Unless noted, calls come from the whole dose curve; as a rule, active = well fitted inhibition curve with a large enough effect (not every such curve was filed as active); inconclusive = small, poorly fitted or top-dose-only effect, or another doubt; inactive = no such curve, though single readings can be large or run the other way.

O=C(Nc1n[nH]c(C(F)(F)F)n1)C1CC1	none (no result: PNC inhibitor, HPGD block)
CCCNC(=O)c1ccc(C2SCC(=O)N2Cc2ccccc2)cc1 (stereo unspecified)	PNC inhibitor inconclusive, HPGD block 3.2µM
CC1CCCCN1C(=O)Cc1ccc(Cl)cc1 (stereo unspecified)	HPGD block 11µM
CC1(C)OC(C(O)(c2cccc3c2oc2ccccc23)c2cccc3c2oc2ccccc23)C(C(O)(c2cccc3c2oc2ccccc23)c2cccc3c2oc2ccccc23)O1 (stereo unspecified)	none (no result: KDM4E inh, PNC inhibitor, HPGD block)
CC(C)(C)c1cc(CN2CCCCC2)cc(C(C)(C)C)c1O	KDM4E inh inconclusive, ALDH1A1 block 14.1µM
Cc1ccnc(NC(=S)NC(=O)/C=C/c2ccc(Cl)cc2)c1	none
O=C(O)c1ccc(/C=N\N=C2c3ccccc3-c3ccccc32)cc1	none (no result: KDM4E inh, PNC inhibitor)
Cc1ccc(-c2nnc3n2N=C(c2ccccc2Br)CS3)cc1	HPGD block 22µM
COc1ccc(C2C3=C(CCCC3=O)Nc3nc(SCc4ccc(C(=O)O)cc4)nn32)cc1OC (stereo unspecified)	KDM4E inh inconclusive, HPGD block inconclusive, ALDH1A1 block inconclusive
O=C1CC(C(=O)Nc2ccc(Cl)cc2[N+](=O)[O-])C2(CCCCC2)O1 (stereo unspecified)	PNC inhibitor -84
COC(=O)C(Cc1c[nH]c2ccccc12)NC(=O)c1cc(-c2ccc(OC)c(OC)c2)oc1C (stereo unspecified)	HPGD block 31.6µM, ALDH1A1 block 28.2µM
COCCN=c1scc(-c2cccs2)n1/N=C/c1ccc(O)c(O)c1O	PNC inhibitor inconclusive, ALDH1A1 block 1.1µM (no result: HPGD block)
O=C(CSCc1ccc(Cl)cc1)c1ccco1	HPGD block 22µM, ALDH1A1 block inconclusive
O=C1Nc2ccccc2/C1=N\N1CCOCC1	none (no result: PNC inhibitor, HPGD block, ALDH1A1 block)
Clc1ccccc1-c1nnn(Cc2ccc(-c3nn[nH]n3)cc2)n1	HPGD block 12.6µM, ALDH1A1 block 15.8µM
OC[C@H](CCc1c[nH]c2ccccc12)c1c[nH]c2ccccc12	ALDH1A1 block inconclusive (no result: KDM4E inh, PNC inhibitor)
CC1(C)CC(NC(=O)C23CCC(C)(/C(=N/O)C2)C3(C)C)CC(C)(C)N1 (stereo unspecified)	PNC inhibitor -118
O=C(C1CCN(S(=O)(=O)c2cccc3nsnc23)CC1)N1CC=C(c2ccccc2)CC1	PNC inhibitor inconclusive, ALDH1A1 block inconclusive
CCN(CC)C(=S)SCC(=O)c1ccc(Br)cc1	HPGD block inconclusive, ALDH1A1 block 8.9µM
NS(=O)(=O)c1ccc(CNC(=S)NC2CC2)cc1	ALDH1A1 block 3.2µM (no result: PNC inhibitor, HPGD block)
CC[C@@H](Nc1ncnc2nc[nH]c12)C(=O)O	none (no result: KDM4E inh, PNC inhibitor)
Cc1ccc(C2C(C(=O)c3cccs3)=C(O)C(=O)N2CCN2CCOCC2)o1 (stereo unspecified)	KDM4E inh inconclusive, PNC inhibitor inconclusive, ALDH1A1 block 18µM
c1ccc(Cn2nnc3c(N4CCc5ccccc5C4)ncnc32)cc1	KDM4E inh inconclusive, HPGD block 32µM, ALDH1A1 block inconclusive
O=C(COC(=O)c1ccc(O)cc1)Nc1ncc(Cl)cc1Cl	ALDH1A1 block 28.2µM (no result: PNC inhibitor, HPGD block)
CCCn1c(CN2CCCCC2C)nc2c1c(=O)n(C)c(=O)n2C (stereo unspecified)	PNC inhibitor -95
O=C(N/N=C/C(Cl)=C/c1ccccc1)c1ccco1	none (no result: PNC inhibitor, HPGD block)
CSc1ccc(OC2CCCCC2NS(=O)(=O)c2ccc(Cl)cc2)cc1 (stereo unspecified)	ALDH1A1 block 0.447µM
CCOC(=O)N1CCC(NC(=O)CCN2C(=O)COc3ccccc32)CC1	PNC inhibitor -80
Cc1cc(NC(=O)CSc2ncnc3sc(C)c(C)c23)no1	none (no result: PNC inhibitor, HPGD block)
Nc1ccc(Nc2ccccc2)c(Cl)c1	ALDH1A1 block 14µM
Cn1cccc1C(=O)N1CCC2(CCN(Cc3ccncc3)CC2)CC1	none (no result: KDM4E inh, PNC inhibitor)
Cc1nn(-c2ccccc2)c(Cl)c1CN(C(=O)CCl)c1ccc(Cl)cc1	ALDH1A1 block 7.1µM
CCCC(c1nnnn1C(C)(C)CC)N(Cc1ccco1)Cc1cc2ccc(OC)cc2[nH]c1=O (stereo unspecified)	KDM4E inh inconclusive, ALDH1A1 block 31.6µM
ClC(Cl)Cl	none (no result: KDM4E inh, PNC inhibitor)
O=C(c1cc2cc(Br)ccc2oc1=O)N1CCN(c2ccccn2)CC1	none
COc1ccccc1C(=O)NCCn1cc(SCC(=O)Nc2nnc(C)s2)c2ccccc21	PNC inhibitor inconclusive, ALDH1A1 block 0.32µM
O=C(CCCSc1nc(-c2ccco2)cc(C(F)(F)F)n1)NCc1cccs1	PNC inhibitor inconclusive, HPGD block 18µM, ALDH1A1 block inconclusive
CNS(=O)(=O)c1ccc(OC)c(-c2nnc3c4ccccc4c(C)nn23)c1	PNC inhibitor inconclusive, HPGD block 16µM, ALDH1A1 block inconclusive
Cc1ccc(C)c(S(=O)(=O)N2CCN(Cc3ccc(O)c4ncccc34)CC2)c1	KDM4E inh 3.5µM (no result: PNC inhibitor, HPGD block)
CCOC(=O)Cn1c(=N)n(CCOc2cccc(C)c2)c2ccccc21	PNC inhibitor -97.1
Cn1nc(-c2ccccc2)cc1NS(=O)(=O)c1ccc(C#N)cc1	none (no result: PNC inhibitor, HPGD block, ALDH1A1 block)
COc1cc(C2SCCS2)cc(Br)c1Oc1ncccc1[N+](=O)[O-]	ALDH1A1 block inconclusive (no result: PNC inhibitor, HPGD block)
CCN=c1scc(C)n1/N=C/c1ccc(O)c(O)c1O	KDM4E inh 11µM, HPGD block 7.1µM, ALDH1A1 block 10µM
CN1CCN(CCCNN)CC1	none (no result: KDM4E inh, PNC inhibitor)
COc1ccccc1C1=NOC(CN2C(=O)c3ccccc3S2(=O)=O)C1 (stereo unspecified)	none (no result: PNC inhibitor, HPGD block, ALDH1A1 block)
COC(=O)C1CCN(C(=O)COc2cc3sc(C)nc3c3sccc23)CC1	ALDH1A1 block 11.2µM
CC(C)(C)c1ccc(OCC(=O)N(c2ccccn2)C2CCCCC2)cc1	none
COC(=O)c1c(NC(=O)c2nc3nc(C)cc(C(F)F)n3n2)sc2c1CCC2	ALDH1A1 block 12.6µM
Clc1ccc(CSc2nnc(CN3CCOCC3)n2-c2ccccc2)cc1Cl	ALDH1A1 block 18µM
COC(=O)N/N=C/c1cc(N=Nc2ccccc2Cl)ccc1O	none (no result: PNC inhibitor, HPGD block, ALDH1A1 block)
O=C1CC(c2ccccc2)=Nc2ccccc2N1	ALDH1A1 block inconclusive
O=C(C(Cl)Cl)N1CCN(Cc2ccccc2)CC1	ALDH1A1 block 1.78µM
CCOC(=O)CCSc1nc(-c2ccc3c(c2)OCO3)cc(C(F)(F)F)c1C#N	HPGD block inconclusive, ALDH1A1 block inconclusive
NC(=S)N/N=C/c1coc2ccc(Br)cc2c1=O	none (no result: PNC inhibitor, HPGD block, ALDH1A1 block)
NC(=NCCc1c[nH]c2ccccc12)NC(=O)c1ccc(F)cc1	none (no result: PNC inhibitor, HPGD block, ALDH1A1 block)
CCCN1CCN(C(=S)Nc2ccc([N+](=O)[O-])cc2)CC1	ALDH1A1 block 32µM (no result: HPGD block)
C=CCOC(=O)C1=C(C)NC(SC)=C(C#N)C1c1cccs1 (stereo unspecified)	ALDH1A1 block inconclusive
Cc1ccccc1C(=O)/C=C1/c2ccccc2CC(C)(C)N1C	ALDH1A1 block inconclusive
O=C(N/N=C/c1ccc(O)cc1)c1cc(-c2ccc3c(c2)OCO3)n[nH]1	PNC inhibitor inconclusive (no result: HPGD block)
COc1ccc(S(=O)(=O)NCCSCc2ccccc2C)cc1Br	HPGD block 28µM, ALDH1A1 block 25µM
Cc1nn(Cc2ccccc2)c2c1C(c1cccnc1)C(C#N)=C(N)O2 (stereo unspecified)	KDM4E inh inconclusive, ALDH1A1 block 7.9µM
COc1ccc2c(Cc3c4ccccc4cc4ccccc34)cncc2c1O	none (no result: KDM4E inh, PNC inhibitor)
N/N=C1/c2ccccc2N[C@H]1OC(=O)Nc1cccc(Cl)c1	none (no result: KDM4E inh, PNC inhibitor)
COCCNC(=S)N/N=C/c1ccc(N2CCOCC2)cc1	PNC inhibitor inconclusive, HPGD block inconclusive, ALDH1A1 block inconclusive
CO[C@H]1[C@H](O[C@H]2O[C@@H](C)[C@@H](O[C@@H]3C[C@](C)(O)[C@H](O)[C@H](C)O3)[C@@H](N(C)C)[C@@H]2O)[C@@H](CC=O)C[C@@H](C)[C@@H](O[C@H]2CC[C@H](N(C)C)[C@H](C)O2)/C=C\C=C/C[C@@H](C)OC(=O)C[C@H]1O	none (no result: PNC inhibitor)
O=C(Cn1cncn1)N/N=C/c1ccccc1Cl	none (no result: PNC inhibitor, HPGD block, ALDH1A1 block)
